This passage reports growth inhibition results from PubChem BioAssay (NCI).

About 79,000 compounds went through this panel and 15% of them were active in at least one assay; those are over-represented in the sample as a whole. A number with no mark means an inactive call. Active and inactive are the calls of the source. Rule as the data show it: active = growth inhibition above about 70%; inactive = the rest.

Assay [1] is described as follows: NCI Yeast Anticancer Drug Screen. Data for the rad50 strain (AID 155).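 Also: 0% = growth of vehicle-only cultures of the same strain.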 The following applies: S. cerevisiae rad50 strain growth inhibition; at 50.0 µM; active compounds read high. A digest of the protocol:
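Readout: growth inhibition relative to vehicle-treated cultures. Compound exposure was carried out in a genetically defined yeast strain deficient in DNA damage repair.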

Assay [2] in a line: NCI Yeast Anticancer Drug Screen. Data for the mec2-1 strain (AID 157). The following applies: S. cerevisiae mec2-1 strain, at 50.0 µM, active compounds read high. A digest of the protocol:
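Readout is yeast growth inhibition, normalised to vehicle-treated controls, in the mec2-1 strain exposed to compound.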

Assay [3] can be described thus: NCI Yeast Anticancer Drug Screen. Data for the sgs1 mgt1 strain (AID 161).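 Also: 0% = growth of cultures given vehicle only.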 The following applies: S. cerevisiae sgs1 mgt1 strain, at 50.0 µM, active compounds read high. A digest of the protocol:
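Percent growth inhibition was derived by comparing compound-exposed mutant yeast with vehicle-exposed cultures. The strain carries alterations in DNA damage repair.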

A short description of assay [4]: NCI Yeast Anticancer Drug Screen. Data for the cln2 rad14 strain (AID 165).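 Also: 0% = growth equal to vehicle treated cultures.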 To be noted: S. cerevisiae cln2 rad14 strain, at 50.0 µM, active compounds read high. A digest of the protocol: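 Relative to vehicle controls, growth inhibition of compound-treated cln2 rad14 yeast was recorded.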
The nature of assay [5]: NCI Yeast Anticancer Drug Screen. Data for the bub3 strain (AID 167). The following applies: S. cerevisiae bub3 mutant strain, at 50.0 µM, active compounds read high. A digest of the protocol: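 Readout: yeast growth inhibition, expressed relative to vehicle-only wells. The test organism is a mutant strain from a panel with lesions in DNA repair or checkpoint genes.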
Assay [6] can be described thus: NCI Yeast Anticancer Drug Screen. Data for the mlh1 rad18 strain (AID 175). To be noted: S. cerevisiae mlh1 rad18 strain growth inhibition; at 50.0 µM; active compounds read high. A digest of the protocol:
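Test agents were incubated with a yeast strain of defined genotype (DNA damage repair defect). Inhibition of growth was derived by comparison with vehicle-exposed cultures.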

For `C=C1C(C)C2C(Cc3ccccc3)NC(=O)C23OC(=O)/C=C\CC(=O)CCC(C)C/C=C/C3C1O` (stereo unspecified), the growth inhibition in assay [1] was 91.4% (active); in assay [2], 93.2% (active); in assay [3], 93% (active); in assay [4], 90.8% (active); in assay [5] it was 90.8% (active); in assay [6], 91.2% (active).
As for `O=C(OCCNC1CCCCC1)c1ccc([N+](=O)[O-])cc1`, the growth inhibition in assay [1] was 8.85%; in assay [2] it was 2.5%; in assay [3], 1.45%; in assay [4], -43.5%; in assay [5] it was -4.5%; in assay [6] it was 11.3%.
With `Nc1ccc([N+](=O)[O-])cc1C(=O)Oc1ccccn1`, the growth inhibition in assay [1] was 9.15%; in assay [2] it was 5%; in assay [3], 8.5%; in assay [4], 10.8%; in assay [5] it was -3.6%; in assay [6] it was 19%.
Regarding `CC(=O)C(=C(c1ccccc1)c1ccccc1)c1ccccc1`, the growth inhibition was -51.4% in assay [1]; -7.8% in assay [2]; -32.9% in assay [3]; -1.4% in assay [4]; -46.6% in assay [5]; 7.6% in assay [6].
With `O=C(Nc1ccccc1)C1C2C=CC(CC2)C1C(=O)Nc1ccccc1` (stereo unspecified), the growth inhibition was -0.25% in assay [1]; 4.95% in assay [2]; 7.7% in assay [3]; -10.2% in assay [4]; -11.5% in assay [5]; -13.6% in assay [6].
As to `COc1ccc(C2c3cc4c(cc3OC(Nc3ccccc3)C2C)OCO4)cc1` (stereo unspecified), the growth inhibition in assay [1] was 9%; in assay [2] it was 9.95%; in assay [3] it was 30%; in assay [4] it was 43.8%; in assay [5], 27.1%; in assay [6], 33.6%.
On to `Cc1c(Br)cc(Br)c(O)c1Br`, for which the growth inhibition is 37.3% in assay [1]; 26.9% in assay [2]; 23.7% in assay [3]; -29.4% in assay [4]; 9.1% in assay [5]; 31.1% in assay [6].
For `C(=N[C@H]1CCCC[C@H]1N=Cc1ccc[nH]1)c1ccc[nH]1`, the growth inhibition in assay [1] is 14.8%; in assay [2], -3.6%; in assay [3], 8.75%; in assay [4], 3.45%; in assay [5], 13.9%; in assay [6], 20.7%.
Regarding `CC(=O)Nc1ccc(F)cc1`, the growth inhibition in assay [1] is -38.3%; in assay [2], -25.7%; in assay [3] it was -5.3%; in assay [4] it was 4%; in assay [5], -19.5%; in assay [6] it was -13.1%.
As to `CSc1nc(=O)cnn1C`, the growth inhibition is -22.3% in assay [1]; -8.6% in assay [2]; -15.6% in assay [3]; -0.5% in assay [4]; -49.2% in assay [5]; -5.35% in assay [6].
For `Cc1cn(C2CC(O)C(CO)O2)c(=O)nc1N1CCCCCCC1` (stereo unspecified), the growth inhibition in assay [1] was -6.85%; in assay [2] it was -4.8%; in assay [3], -11.3%; in assay [4], -12.3%; in assay [5], 4.85%; in assay [6], 0.3%.
With `N#CCCCCBr`, the growth inhibition in assay [1] is 12.4%; in assay [2], 6.95%; in assay [3] it was -4.2%; in assay [4] it was -50.7%; in assay [5] it was 15.6%; in assay [6], 7.5%.
In the case of `FC1=C2C3CCC(C3)C2C1(F)F` (stereo unspecified), the growth inhibition in assay [1] was 12.1%; in assay [2], 4.1%; in assay [3], 20.1%; in assay [4], 16.9%; in assay [5], 2.7%; in assay [6], 17.1%.
As to `O=c1/c(=C/c2ccccc2[N+](=O)[O-])sc2nnc(-c3cccnc3)n12`, the growth inhibition is 11.7% in assay [1]; 6.45% in assay [2]; 12.8% in assay [3]; 21.1% in assay [4]; 11.8% in assay [5]; 1.4% in assay [6].
Turning to `C[CH2][Ge]([CH2]C)([CH2]C)[O]C(=O)CCC(=O)[O][Ge]([CH2]C)([CH2]C)[CH2]C`, the growth inhibition in assay [1] is -2.1%; in assay [2], -2.9%; in assay [3], -3.7%; in assay [4] it was -66.7%; in assay [5], -0.45%; in assay [6] it was 14.7%.
With `Cc1[nH]n(-c2ccccc2)c(=S)c1C(=O)c1ccccc1`, the growth inhibition in assay [1] was -11.7%; in assay [2], 1.05%; in assay [3] it was 2.55%; in assay [4], 1.7%; in assay [5], 2.25%; in assay [6] it was 0.45%.
As to `O=C1NCC(c2ccccc2)(c2ccccc2)O1`, the growth inhibition in assay [1] was 26.9%; in assay [2] it was 11.3%; in assay [3], 10.3%; in assay [4], 11.8%; in assay [5], 4.45%; in assay [6], 19.4%.
As to `CC1CC2=Cc3c(O)c(O)cc(O)c3C(=O)C2=CO1` (stereo unspecified), the growth inhibition in assay [1] is -5.5%; in assay [2] it was -31.7%; in assay [3] it was -19.7%; in assay [4] it was -11.6%; in assay [5], -5.7%; in assay [6], -19.1%.
With `Cc1ccc2c(c1)C(=O)C1(C2)Cc2ccc(C)cc2C1=O`, the growth inhibition in assay [1] was -53%; in assay [2], -45.9%; in assay [3], 4.05%; in assay [4] it was -3.45%; in assay [5], 5.45%; in assay [6], -24.9%.
Consider `COc1cc(C(C)O)c[n+](CCc2c[nH]c3ccccc23)c1` (stereo unspecified), for which the growth inhibition in assay [1] is -30%; in assay [2], -19.5%; in assay [3], -45.9%; in assay [4], -8.1%; in assay [5], -28%; in assay [6], -36.5%.
`CC(=O)OC(C)(C#N)C(C)(C#N)OC(C)=O` (stereo unspecified): the growth inhibition was -13.3% in assay [1]; -6.4% in assay [2]; -1.1% in assay [3]; -37.1% in assay [4]; -8.75% in assay [5]; -20.3% in assay [6].
